# Results published in PubChem BioAssay (NCI).
# About 83,000 compounds went through this panel and 20% of them were active in at least one assay; those are over-represented in the sample as a whole.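 96-well plates, one dose, 48 hours. Percent growth reported; active if below 10.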 Activity calls are given as the source filed them.
# System: HL-60(TB) leukemia
# Experiment: NCI-60 one-dose screen, 48 h (100 = growth as untreated, 0 = no growth, -100 = all killed)
# Conditions: 10 µM unless noted
row,SMILES,growth
1,CCC1N=C(N)N=C(N)N1c1ccc(Cl)cc1 (stereo not given),75.4% (inactive)
2,c1ccc(C2CCCCC2)c(OCCCCCN2CCNCC2)c1,28.2% (inactive)
3,COc1ccc(Cn2cc3c(c2-c2cc(OC)c(OC)c(OC)c2)CCc2cnoc2-3)cc1,0.149% (active)
4,Clc1ccc(C2=NN[C@H](c3cn(-c4ccccc4)nc3-c3ccccc3)C2)cc1,100% (inactive)
5,CN(C)Cc1cccs1,104% (inactive)
6,CC(C)CNc1nc(N=[N+]=[N-])nc(NCC(C)C)n1,48.9% [100 µM] (inactive)
7,COc1ccc(OC)c2c1[nH]c(=O)c1c3ccccc3cn21,-49.3% (active)
8,Cc1cc2c(C(C)C)c(O)c(O)c(C=NCc3ccoc3)c2c(O)c1-c1c(C)cc2c(C(C)C)c(O)c(O)c(C=NCc3ccco3)c2c1O,9.25% (active)
9,Nc1c(C(=O)Nc2ccccc2Cl)sc2nc3c(cc12)CN(Cc1ccccc1)CC3,75.6% (inactive)
10,CC(=O)Nc1ccc2c(c1)Cc1c(F)c(F)c(F)c(F)c1-2,65.5% (inactive)
11,COc1cc(C(=O)/C=C/c2cccnc2Nc2ccccc2)cc(OC)c1OC,-31.2% (active)
12,O=C1Nc2ccccc2/C1=C/C(=O)c1ccc(N2CCCCC2)cc1,-6.32% (active)
13,C[C@@H]1COCCN1c1cc(C2([S@](C)(=N)=O)CC2)nc(-c2ccnc3[nH]ccc23)n1,-9.62% (active)
14,COc1cc2c(cc1O)CC[C@@H]1[C@@H]2CC[C@]2(C)[C@@H](OCCN(C)C)CC[C@@H]12,87.6% (inactive)
15,COc1ccc2[nH]c(O)c(N=NC(=O)c3oc4ccccc4c3C)c2c1,53.9% (inactive)
16,CC(=O)N1N=C(c2ccc(Nc3nc(Nc4ccc(F)cc4)nc(Nc4ccc(F)cc4)n3)cc2)CC1c1cccc([N+](=O)[O-])c1 (stereo not given),0% (active)
17,N/C(=N\c1nc2ccccc2s1)NC(=O)Nc1cccc(Cl)c1,3.43% (active)
18,COc1ccc(C2CC(c3ccc4ccccc4c3)=NN2c2nc(O)c(C3=c4cc(OC)ccc4=NC3=O)s2)cc1 (stereo not given),36.2% (inactive)
19,CN1CCN(c2nc(-c3ccncc3)nc3sc4c(c23)CCCCCC4)CC1,88.3% (inactive)
20,COc1ccc2nc3cc(Cl)ccc3c(N3CCN(c4nccc(NCc5ccccc5)n4)CC3)c2c1,61.7% (inactive)

row,SMILES,growth
1,Nc1cc2[nH]c(=O)c3ccccc3c2cc1Br,125% (inactive)
2,CN1CCN(c2cc(Nc3cc(C4CC4)[nH]n3)nc(Nc3ccc(CC(=O)NCc4cccc(F)c4)cc3)n2)CC1,19.9% (inactive)
3,CCCCOc1nc2ccc(C)cc2cc1/C=C/C(=O)/C=C(O)/C=C/c1cc2cc(C)ccc2nc1OCCCC,99% (inactive)
4,COc1cc2c(-c3nc4cc(Cl)c(F)cc4s3)cc(=O)oc2c(C)c1OC,-56.2% (active)
5,COc1nc2ccccc2cc1/C=[N+](\[O-])c1ccccc1,-18.5% (active)
6,N#Cc1cccc(C2C3=C(COC3=O)N(CCO)c3cc4c(cc32)CCC4)c1 (stereo not given),-27.2% (active)
7,C=CCN1C(=O)/C(=c2\sc3n(c2=O)NC2C(N=3)N(CC)C(=O)N2CC)c2ccccc21 (stereo not given),-12.6% (active)
8,COc1cc(/C=C/C(=O)c2cc(-c3ccc(C(F)(F)F)cc3)ccc2O)cc(OC)c1OC,13.9% (inactive)
9,COc1ccc(C2C(C#N)=C(N)Oc3c2sc2c(Br)cccc32)cc1 (stereo not given),-9.13% (active)
10,COCCOC(C)C(/C=N/NC(N)=S)=N/NC(N)=S (stereo not given),81.6% (inactive)
11,CCOC(=O)C1=C(C)C(Cl)=N/C1=C\c1[nH]c(Cl)c(C)c1C(=O)OCC,95% (inactive)
12,C[Se]C(=O)CC1=C2C=C(F)C=CC2/C(=C\c2ccc(S(C)=O)cc2)C1C (stereo not given),-40% (active)
13,CN(C)c1ccc(/C=C(\C#N)c2cc3ccccc3[nH]2)cc1,22.2% (inactive)
14,C=C1C(=O)O[C@H]2[C@H]1CC/C(COC(=O)c1cc3cc(OC)ccc3[nH]1)=C\CC[C@@]1(C)O[C@@H]21,-34.5% (active)
15,C[C@H]1C=C(C[C@@H](O)CC#CC#CCCCCC[C@@H](O)[C@H]2CCC(=O)O2)C(=O)O1,99.1% (inactive)
16,CCCCC#Cc1c(/C=C(\CCCC)SCC)n(C)c(=O)[nH]c1=O,92.8% (inactive)
17,CNC(=O)c1cc(Oc2ccc3nc(NC(=O)Nc4cc(C(F)(F)F)cc(C(F)(F)F)c4)sc3c2)ccn1,-39.8% (active)
18,NC1=NC(c2ccc(Cl)cc2)C2=C(N1)/C(=C/c1ccc(Cl)cc1)CCC2 (stereo not given),64.8% (inactive)
19,COC12C=C/C(=C(/C(=O)OCc3cncnc3)C(=O)CCCCCCCCC3(OC)C=C/C(=C(/C(=O)OCc4cncnc4)C(=O)CCCCCCCC1)O3)O2,-27.4% (active)
20,C[N+](C)(CCCCCC[N+](C)(C)C1c2ccccc2-c2ccccc21)C1c2ccccc2-c2ccccc21,85.7% (inactive)
